Source: PubChem (National Center for Advancing Translational Sciences (NCATS))
This is a sample that favours compounds with a hit; in the whole collection about 5.2% have one here.
Tau fluor counter: Counterscreen qHTS for Inhibitors of Tau Fibril Formation, Fluorescence Polarization; tau K18 P301L Alexa594 fluorescence, heparin fibrillization; Potency, µM (top dose mostly 57.7 µM); 0.93% of 280,000 active; note: nearly all actives have a fitted effect of over 55% in size
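Human K18 P301L tau (15 uM unlabeled plus 0.24 uM Alexa 594-labeled, final) in 100 mM sodium acetate pH 7 was mixed with compound and 20 uM heparin and incubated 6 hr at 37 C.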
Tau ThT inhib: qHTS for Inhibitors of Tau Fibril Formation, Thioflavin T Binding; recombinant tau K18 P301L, heparin-induced fibrillization, ThT fluorescence; Potency, µM (doses to about 57.4 µM), hits mostly inhibitors; AID 1460, 2008; Microtubule-associated protein tau (Homo sapiens), P10636; 2.1% of 270,000 active; note: nearly all actives have a fitted effect of over 55% in size
Target sequence (P10636 561-689 P618L limits assumed): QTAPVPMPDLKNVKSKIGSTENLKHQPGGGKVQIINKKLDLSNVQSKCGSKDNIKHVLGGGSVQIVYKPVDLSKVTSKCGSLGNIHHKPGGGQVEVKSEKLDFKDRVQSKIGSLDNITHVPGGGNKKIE
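K18 P301L tau (15 uM + 0.24 uM Alexa 594-tagged), heparin 20 uM, NaOAc pH 7, 6 h 37 C; ThT 30 uM, 1 h RT, ex 450/em 510 nm.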
FBPA coupling cs: qHTS Assay for Inhibitors of Fructose-1,6-bisphosphate Aldolase from Giardia Lamblia: Coupling assay counterscreen; coupling enzyme system counterscreen, AmpLite Red fluorescence; activity change, negative = inhibition, % at 58.2 µM, hits read low; AID 2472, 2010; 0.67% of 290,000 active; in the data active = activity change below about -30%
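First, compound is pin-transferred into glyceraldehyde-3-phosphate coupling-enzyme reagent at 57.5 uM final and held 10 min at RT. Next, substrate, coupling system and AmpLite Red are added. After 20 min RT, fluorescence (525/598 nm) is read.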
Sfp inh: qHTS Assay for Inhibitors of Bacillus subtilis Sfp phosphopantetheinyl transferase (PPTase); 4'-phosphopantetheinyl transferase ffp (Bacillus subtilis), Q9F4F7; Potency, µM, hits mostly inhibitors; 3.5% of 310,000 active; Biochemical Sfp PPTase activity, qHTS; AID 1490, 2009;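 note: the enzyme is Sfp with the accession as filed and its product quenches rhodamine fluorescence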
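Fluorescence-quenching assay with 15 nM Sfp, 5 uM rhodamine-CoA and 12.5 uM BHQ-2-labelled ybbR peptide in pH 7.6 Hepes/MgCl2 buffer. Enzyme was pre-incubated with compound for 15 min at room temperature. Rate was taken from the 30-min fluorescence change (525/598 nm).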
Tau fibril FP: qHTS for Inhibitors of Tau Fibril Formation, Fluorescence Polarization. Microtubule-associated protein tau (Homo sapiens), P10636. K18 P301L tau heparin fibrillization, Alexa594 FP, 6 h. Potency, µM (highest dose often 57.7 µM), hits mostly inhibitors. 0.39% of 280,000 active. AID 1468, 2008; note: nearly all actives have a fitted effect of over 55% in size
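Heparin (20 uM) drove fibril formation of recombinant tau K18 P301L, 15 uM unlabeled with 0.24 uM Alexa 594 label, for 6 hr at 37 C in 100 mM sodium acetate pH 7. Fluorescence polarization (555/632 nm) read 1 hr after 30 uM ThT.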
Hits are given with their value; - = inactive; ? = inconclusive; . = no result given; [ ] = dose if it differs, or a comment. Unless noted, calls come from the whole dose curve; as a rule, active = well fitted curve in the direction sought with a large enough effect; inconclusive = small, poorly fitted or top-dose-only effect, or another doubt; inactive = no such curve, though single readings can be large; an effect the other way counts as inactive or inconclusive.

SMILES	Tau fluor counter	Tau ThT inhib	FBPA coupling cs	Sfp inh	Tau fibril FP
CC(C)c1cccc(C(C)C)c1NC(=O)CNCC(O)c1ccccc1 (stereo not drawn)	.	.	-	-	.
CC(C)c1ccc(N2C(=O)CSC23C(=O)N(Cc2ccccc2)c2ccccc23)cc1 (stereo not drawn)	-	-	.	.	-
COc1ccc(NC(=O)CSc2nnc(N)s2)cc1	-	-	-	-	-
CNc1oc(-c2cccc3ccccc23)nc1C#N	-	-	-	-	-
CC(CCc1ccco1)NC(=O)c1cccc2c1C(=O)N(C1CCCCC1)C2 (stereo not drawn)	-	?	-	-	-
CO[C@H]1COC(=O)CCC[C@@H](C)[C@H](OC)COC(=O)[C@H]2CCCN2C(=O)C/C=C\[C@@H]1C	-[11.6 µM]	-[11.5 µM]	-	-	-[11.6 µM]
O=c1c(-c2ccc(Cl)cc2)nc2cnc(N3CCNCC3)nc2n1-c1ccccc1	.	.	-	-	.
CC(=O)Nc1cccc(-c2csc(Nc3ccc(Cl)cn3)n2)c1	13µM[quencher]	?	-	-	-
O=C(CNC1CCCCCC1)Nc1ccc(N2CCCC2)cc1	-	-	-	-	-
COC(=O)c1cc(-c2ccc(C)o2)nc2ccccc12	-	-	-	11µM	-
CC(=O)/C(N)=N/Nc1cccc(Cl)c1	?	?	-	-	-
CC(C)c1ccc2oc(-c3cc(NC(=O)c4cccnc4)ccc3Cl)nc2c1	?	-	.	.	7.9µM
CCOC(=O)/C(=C\C=C1/Sc2ccccc2N1CC)C(C)=O	-	?	-	-	-
CCO/C(=C/c1sc2ccc(OC)cc2[n+]1CCCS(=O)(=O)[O-])CC	-	-	-	?	-
Cc1c(NC(=O)Cc2ccc(F)cc2)cccc1-c1nc2cccnc2s1	20µM[quencher]	-	.	.	?
COC(=O)c1sccc1S(=O)(=O)N(CC(=O)NCc1ccccc1)c1ccc(C)cc1	-	-	.	.	-
COc1ccc(NC(=O)c2sc3nc4c(cc3c2N)CN(C(C)C)CC4)c(OC)c1	14µM[quencher]	13µM	.	.	?
COC(=O)c1[nH]c2cc(OC)c(OC)cc2c1NC(=O)Oc1ccccc1	-	?	-	45µM	-
COC(=O)c1ccccc1NC(=O)CSc1nc2ccsc2c(=O)n1CCC(C)C	-	-	.	.	-
CCC(=O)N1c2nc(C(C)C)nn2C2(CCCCC2)[C@@H]2CCCC[C@@H]21	-	-	.	.	-
CCN(CC)c1ccc(C2Nc3cccc4cccc(c34)N2)c(O)c1	14µM[quencher]	16µM	-	-	-
O=c1c2c(-c3ccccc3)csc2ncn1/N=C/c1ccc(O)c([N+](=O)[O-])c1	-	?	-	-	-
Cc1ccc(C(=O)N/N=C\c2ccccn2)cn1	-	-	-	7.1µM	-
CCOc1ccc2c(c1)-c1c(ssc1=S)C(C)(C)N2C	13µM[quencher]	14µM	-	-	-
COc1ccc(B(O)O)cc1	-	-	-	-	-
SMILES	Tau fluor counter	Tau ThT inhib	FBPA coupling cs	Sfp inh	Tau fibril FP
Nc1c(C(=O)Nc2nc3ccccc3s2)sc2nc(-c3cccs3)ccc12	13µM[quencher]	?	-	?	-
CCN(CC)C(=O)CSc1nnc2sc3ccccc3n12	-	-	-	-	-
COc1ccc(CN2CCN(C(=O)CC(C)C)CC2)c2ccccc12	-	-	-	?	-
Cc1cc(-c2nnc(-c3ccccc3)c(-c3ccccc3)n2)c(C)o1	-	?	-	14µM	-
CCCCCCCCOc1c(OC)cc(/C=C/C(=O)N2CCN(c3ccc(C)c(C)c3)CC2)cc1OC	.	.	-	-	.
CCn1c(C)c(C)c2cc(C(=O)NCc3ccc(OC)cc3OC)ccc21	-	?	.	.	-
COc1cccc2c1C(=O)c1ccc3ccccc3c1C2=O	?	?	-	-	?
COc1ccc(NC(=O)Nc2cccs2)cc1Cl	10µM[quencher]	?	-	45µM	?
Cn1cc(-c2cc3n(n2)CCC(=O)N3CCCC(=O)NCc2ccccc2)c2ccccc21	-	-	.	.	?
Cc1ccnc(Nc2nc(-c3c(C)nc4sccn34)cs2)c1	14µM[quencher]	7.9µM	-	?	-
Cc1ccc(S(=O)(=O)Nc2ccc(NC(=O)Nc3cccc(C(F)(F)F)c3)cc2)cc1	2.5µM[quencher]	-	-	-	13µM
COc1ccc(-c2ccc3c(N)c(C(=O)NCc4ccc(C)cc4)sc3n2)cc1	?	-	.	.	-
CC[n+]1c(/C=C(/C)SC)sc2ccccc21	-	-	-	?	-
COc1cc(/C=N/NC(=O)c2ccc(C)nc2)cc([N+](=O)[O-])c1O	-	?	-	-	-
COC(=O)c1ccc(C2/C(=C(\O)c3cccc(OC)c3)C(=O)C(=O)N2CCCN(C)C)cc1 (stereo not drawn)	-	-	-	-	-
CCOc1ccc(C2NC(=O)C(C#N)=C(S)N2c2ccc(OC)cc2)cc1OC (stereo not drawn)	-	?	-	28µM	?
O=C(Nc1nc(-c2cccs2)c(-c2ccccc2)s1)c1ccco1	?	-	-	?	?
C[C@@H]1Cc2c(O)c(O)cc(O)c2C(=O)O1	-	32µM	-	-	25µM
Oc1ccc2ccccc2c1C1Nc2cccc3cccc(c23)N1	14µM[quencher]	28µM	-	-	-
CCN(CC)S(=O)(=O)c1ccc(NC2=NS(=O)(=O)c3ccccc32)cc1	-	-	-	-	-
Cc1[nH]nc(-c2ccc(O)cc2O)c1Oc1ccccc1	14µM[quencher]	-	-	-	-
CCOC(=O)/C(=N\Nc1ccc(Cl)cc1)c1csc(Nc2ccccc2)n1	4.47µM[quencher]	?	-	-	?
CCC(=O)/C=C1/Sc2ccccc2N1CC	-	?	-	28µM	-
O=C1C(Cl)=C(N2CCN(c3ccccc3[N+](=O)[O-])CC2)C(=O)c2ccccc21	8.9µM[quencher]	3.5µM	-41	-	10µM
CCc1ccc2oc(-c3cc(N)ccc3Cl)nc2c1	14µM[quencher]	?	-	-	-
SMILES	Tau fluor counter	Tau ThT inhib	FBPA coupling cs	Sfp inh	Tau fibril FP
CCn1cc(C(=O)NC(=S)Nc2sc3c(c2C(=O)OC)CCCCCC3)cn1	-	-	-	35.5µM	-
COC(=O)c1ccccc1NC(=O)Nc1cccs1	-	?	-	40µM	-
COc1ccccc1CNc1ncnc2ccc(-c3ccccc3OC)cc12	.	.	-	-	.
O=[N+]([O-])c1cc(C2Nc3cccc4cccc(c34)N2)ccc1Cl	18µM[quencher]	18µM	-	?	?
Cc1ccc(NC(=O)Nc2cccc([N+](=O)[O-])c2)cc1F	5.6µM[quencher]	?	-	79µM	?
Cc1noc(C)c1-c1ccc2ncnc(NCCN3CCOCC3)c2c1	.	.	-	-	.
